Results as given in PubChem BioAssay AID1159580 (chemical genetic matrix, 2015).
The whole screen tested about 5,500 compounds, of which about 2,000 (36%) were called active. Inconclusive results (about 18%) are left out. No stated cut-off is given here; in the data, active means normalized growth mostly below about 0.91 (no sharp cut-off); inconclusive means no clear call, values can overlap the other calls; inactive means mostly above about 0.92. Some of the results follow.

Assay: chemical genetic growth profiling, strain panel (AID 1159580);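 further: tested at 20 µM; growth read once vehicle control cultures reached saturation at 30 °C; 1 = growth at the plate median or of vehicle wells; lower values mean less growth of the strain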
Conditions: growth OD

Measured: normalized growth

CC(C)N(C(=O)SCC(Cl)=C(Cl)Cl)C(C)C
inactive: S. cerevisiae deletion strains, locus YAL013W, strain DEP1, active compounds read low 1.01 | S. cerevisiae deletion strains, locus YBR021W, strain FUR4, active compounds read low 1.01 | S. cerevisiae deletion strains, locus YBR229C, strain ROT2, active compounds read low 1.01 | S. cerevisiae deletion strains, locus YCL029C, strain bik1, active compounds read low 1.01 | S. cerevisiae deletion strains, locus YDL035C, strain GPR1, active compounds read low 1.01 | S. cerevisiae deletion strains, locus YDL074C, strain BRE1, active compounds read low 1.04 | S. cerevisiae deletion strains, locus YDL101C, strain DUN1, active compounds read low 1.02 | S. cerevisiae deletion strains, locus YDL134C, strain PPH21, active compounds read low 1.02 | S. cerevisiae deletion strains, locus YDL185W, strain tfp1, active compounds read low 0.999 | S. cerevisiae deletion strains, locus YDL192W, strain arf1, active compounds read low 0.998 | S. cerevisiae deletion strains, locus YDR101C, strain arx1, active compounds read low 0.998 | S. cerevisiae deletion strains, locus YDR150W, strain NUM1, active compounds read low 1.02 | S. cerevisiae deletion strains, locus YDR162C, strain NBP2, active compounds read low 1.02 | S. cerevisiae deletion strains, locus YDR318W, strain mcm21, active compounds read low 1 | S. cerevisiae deletion strains, locus YDR388W, active compounds read low 1 | S. cerevisiae deletion strains, locus YDR502C, strain sam2, active compounds read low 1 | S. cerevisiae deletion strains, locus YEL061C, strain CIN8, active compounds read low 1.01 | S. cerevisiae deletion strains, locus YER110C, active compounds read low 0.998 | S. cerevisiae deletion strains, locus YER155C, strain BEM2, active compounds read low 1.02 | S. cerevisiae deletion strains, locus YER167W, strain BCK2, active compounds read low 1.03 | S. cerevisiae deletion strains, locus YGL078C, strain dbp3, active compounds read low 0.996 | S. cerevisiae deletion strains, locus YGL086W, strain mad1, active compounds read low 1.01 | S. cerevisiae deletion strains, locus YGL248W, strain PDE1, active compounds read low 1.02 | S. cerevisiae deletion strains, locus YGR078C, strain PAC10, active compounds read low 1.02 | S. cerevisiae deletion strains, locus YGR135W, strain pre9, active compounds read low 0.995 | S. cerevisiae deletion strains, locus YGR229C, strain SMI1, active compounds read low 1.04 | S. cerevisiae deletion strains, locus YGR252W, strain gcn5, active compounds read low 0.945 | S. cerevisiae deletion strains, locus YHR030C, strain SLT2, active compounds read low 1.02 | S. cerevisiae deletion strains, locus YHR079C, strain IRE1 (second series), active compounds read low 1 | S. cerevisiae deletion strains, locus YHR094C, strain hxt1, active compounds read low 1.01 | S. cerevisiae deletion strains, locus YHR200W, strain rpn10, active compounds read low 1 | S. cerevisiae deletion strains, locus YIL066C, strain RNR3, active compounds read low 1.02 | S. cerevisiae deletion strains, locus YIL073C, strain SPO22, active compounds read low 1.04 | S. cerevisiae deletion strains, locus YIL125W, strain kgd1, active compounds read low 1 | S. cerevisiae deletion strains, locus YIR030C, strain dcg1, active compounds read low 1 | S. cerevisiae deletion strains, locus YJL095W, strain BCK1, active compounds read low 1.03 | S. cerevisiae deletion strains, locus YJL134W, strain LCB3, active compounds read low 1.02 | S. cerevisiae deletion strains, locus YJL168C, strain set2, active compounds read low 1 | S. cerevisiae deletion strains, locus YJL187C, strain SWE1 (second series), active compounds read low 1.01 | S. cerevisiae deletion strains, locus YJR043C, strain POL32, active compounds read low 1.01 | S. cerevisiae deletion strains, locus YJR075W, strain HOC1, active compounds read low 1.03 | S. cerevisiae deletion strains, locus YKL009W, strain mrt4, active compounds read low 1.01 | S. cerevisiae deletion strains, locus YKL068W, active compounds read low 1.01 | S. cerevisiae deletion strains, locus YKL085W, strain MDH1 (second series), active compounds read low 1.01 | S. cerevisiae deletion strains, locus YKL085W, strain MDH1, active compounds read low 1.01 | S. cerevisiae deletion strains, locus YKL190W, strain CNB1, active compounds read low 1.04 | S. cerevisiae deletion strains, locus YKR001C, strain vps1, active compounds read low 0.987 | S. cerevisiae deletion strains, locus YLR039C, strain RIC1, active compounds read low 0.9 | S. cerevisiae deletion strains, locus YLR058C, strain SHM2, active compounds read low 1.01 | S. cerevisiae deletion strains, locus YLR102C, strain apc9, active compounds read low 1.01 | S. cerevisiae deletion strains, locus YLR262C, strain YPT6, active compounds read low 0.977 | S. cerevisiae deletion strains, locus YLR268W, strain sec22, active compounds read low 0.981 | S. cerevisiae deletion strains, locus YLR330W, strain CHS5, active compounds read low 1.01 | S. cerevisiae deletion strains, locus YLR342W, strain FKS1 (second series), active compounds read low 1.02 | S. cerevisiae deletion strains, locus YLR371W, strain rom2, active compounds read low 1 | S. cerevisiae deletion strains, locus YLR418C, strain cdc73, active compounds read low 0.996 | S. cerevisiae deletion strains, locus YML016C, strain PPZ1, active compounds read low 1.02 | S. cerevisiae deletion strains, locus YML032C, strain rad52, active compounds read low 1 | S. cerevisiae deletion strains, locus YML124C, strain tub3, active compounds read low 1 | S. cerevisiae deletion strains, locus YMR078C, strain ctf18, active compounds read low 1.01 | S. cerevisiae deletion strains, locus YMR223W, strain ubp8, active compounds read low 0.998 | S. cerevisiae deletion strains, locus YMR263W, strain SAP30, active compounds read low 1.03 | S. cerevisiae deletion strains, locus YMR307W, strain GAS1, active compounds read low 1.01 | S. cerevisiae deletion strains, locus YNL067W, strain RPL9B, active compounds read low 1.02 | S. cerevisiae deletion strains, locus YNL128W, strain TEP1, active compounds read low 1.02 | S. cerevisiae deletion strains, locus YNL153C, strain GIM3, active compounds read low 1.01 | S. cerevisiae deletion strains, locus YNL233W, strain BNI4, active compounds read low 1.02 | S. cerevisiae deletion strains, locus YNL250W, strain rad50, active compounds read low 0.999 | S. cerevisiae deletion strains, locus YNL271C, strain bni1, active compounds read low 1 | S. cerevisiae deletion strains, locus YNL298W, strain CLA4, active compounds read low 0.986 | S. cerevisiae deletion strains, locus YNL307C, strain MCK1, active compounds read low 0.979 | S. cerevisiae deletion strains, locus YNL322C, strain KRE1, active compounds read low 1.01 | S. cerevisiae deletion strains, locus YNR052C, strain pop2, active compounds read low 1 | S. cerevisiae deletion strains, locus YOL006C, strain TOP1, active compounds read low 1.08 | S. cerevisiae deletion strains, locus YOL012C, strain htz1 0.763 | S. cerevisiae deletion strains, locus YOL147C, strain pex11, active compounds read low 1 | S. cerevisiae deletion strains, locus YOR061W, strain CKA2, active compounds read low 1.02 | S. cerevisiae deletion strains, locus YOR069W, strain VPS5, active compounds read low 1.02 | S. cerevisiae deletion strains, locus YOR136W, strain idh2, active compounds read low 0.996 | S. cerevisiae deletion strains, locus YOR144C, strain elg1, active compounds read low 1.01 | S. cerevisiae deletion strains, locus YOR184W, strain ser1, active compounds read low 0.99 | S. cerevisiae deletion strains, locus YOR316C, strain cot1, active compounds read low 1.01 | S. cerevisiae deletion strains, locus YPL055C, strain LGE1, active compounds read low 1.04 | S. cerevisiae deletion strains, locus YPL241C, strain CIN2, active compounds read low 1.02 | S. cerevisiae deletion strains, locus YPR119W, strain clb2, active compounds read low 1 | S. cerevisiae deletion strains, locus YPR141C, strain kar3, active compounds read low 1 | S. cerevisiae deletion strains, locus YPR163C, strain tif3, active compounds read low 0.998 | S. cerevisiae deletion strains, locus YPR167C, strain met16, active compounds read low 1.01 | S. cerevisiae deletion strains, strain wtn01, active compounds read low 0.998 | S. cerevisiae strains, strain wild type, active compounds read low 1.01
